Source: PubChem BioAssay (Tox21)
Records with an inconclusive call do not appear. Values without a mark were called inactive. Activity calls are given as the source filed them. The call rests on the fitted dose curve; in most records, active means well fitted cell-killing curve with a large enough effect in the repeat runs; inconclusive means weak or mixed curves, or effect the other way; inactive means flat fitted curve, though single readings scatter.

Assay: qHTS assay to identify small molecule antagonists of the androgen receptor (AR) signaling pathway using the MDA cell line - cell viability counter screen (AID 743041; further: nearly all actives have a fitted effect of over 45% in size)
Conditions: MDA-kb2 viability, CellTiter-Fluor, 16 h, cells co-treated with R1881 androgen agonist; series mostly up to 70.3 µM; viability change, negative = cytotoxic: at the top concentration
Excerpt: National Center for Advancing Translational Sciences [NCATS]
NIH Chemical Genomics Center [NCGC]
U.S. Environmental Protection Agency [EPA]
National Institutes of Environmental Health Sciences [NIEHS]
National Toxicology Program [NTP]
U.S. Food and Drug Administration [FDA]
Androgen receptor (AR), a nuclear hormone receptor, plays a critical role in AR-dependent prostate cancer and other androgen related diseases. Endocrine disrupting chemicals (EDCs) and their interactions with steroid hormone receptors like AR may cause disruption of normal endocrine function as well as interfere with metabolic homeostasis, reproduction, developmental and behavioral functions. To identify the compounds that inhibit AR signaling, MDA-kb2 AR-luc cell line (from ATCC, deposited by Wilson et al.) was used to screen the Tox21 10K compound library. MDA-kb2 AR-luc cell line is human breast carcinoma cell line that was stably transfected with a luciferase reporter gene under control of the MMTV promoter containing response elements for both androgen receptor (AR) and glucocorticoid receptor (GR). The cytotoxicity of the Tox21 compound library against the MDA-kb2 AR-luc cell line was tested in parallel by measuring the cell viability using CellTiter-Fluor assay (Promega, Madison, WI) in the same wells.
Tox21 Assay Protocol Summary:
MDA-kb2 AR-luc cells were dispensed at 3,000 cells/4 uL/well of culture medium into white wall/solid-bottom 1536-well plates using a Multidrop Combi (ThermoFisher Scientific, Waltham, MA) dispenser. After the assay plates were incubated at a 37C and 0% CO2 for 5 hr, 23 nL of compounds dissolved in DMSO, positive controls or DMSO only was transferred to the assay plate by a Pintool station (Kalypsys, San Diego, CA), followed by addition of 1 uL of agonist (R1881) in culture medium using a Bioraptr Flying Reagent Dispenser (FRD) workstation (Beckman Coulter, Indianapolis, IN, USA). The plates were incubated at a 37C and 0% CO2 for 16 h. After 15.5 h incubation, 1uL of CellTiter-Fluor reagent (Promega) was added using a Bioraptr FRD to each plate for measuring cytotoxicity. The fluorescence intensity was quantified on a ViewLux plate reader (PerkinElmer, Shelton, CT) following 30 min incubation at 37C and 0% CO2.
On the % scale 0 is the no-effect control and ±100 the full control effect.

SMILES	viability change, negative = cytotoxic	Potency
COC(C)(C)C	3.69%	–
Cc1ncc(CNC(=O)N(CCCl)N=O)c(N)n1	8.03%	–
CC(=O)C(Cl)Cl	2.79% [at 95 µM]	–
Cc1cnc[nH]1	3.9%	–
C[C@]1(O)CC[C@H]2[C@@H]3CCC4=CC(=O)CC[C@]4(C)[C@@]3(F)[C@@H](O)C[C@@]21C	–	inactive
O=NN1CCN(N=O)CC1	6.64%	–
CCN(CC)CCOC(=O)C(C)(c1ccccc1)c1ccccc1	8.56%	–
CNC(=O)N(C)c1nc2ccccc2s1	1.1%	–
CCCCC(=O)Cl	12.1% [at 95 µM]	–
O=C(N[C@H]1CN2CCC1CC2)c1cc2ccoc2cn1	2.44%	–
CCCSC(=O)Cl	0.745% [at 95 µM]	–
CC(C)CC(N(C)C)C1(c2ccc(Cl)cc2)CCC1 (stereo not given)	-17.2%	–
CC1(C)C(=O)NC(=O)NC1=O	-3.75%	–
Cc1cc(C)nc(Nc2ccccc2)n1	2.47%	–
CC(N)=S	0.475%	–
CNCC(=O)c1ccc(O)c(O)c1	-4.39%	–
O=CNC(N1CCN(C(NC=O)C(Cl)(Cl)Cl)CC1)C(Cl)(Cl)Cl (stereo not given)	1%	–
COc1cc(OC)nc(NC(=O)NS(=O)(=O)c2ncccc2OCC(F)(F)F)n1	0.243%	–
C[N+](=O)[O-]	-0.932%	–
COP(N)(=S)Oc1ccccc1C(=O)OC(C)C (stereo not given)	6.48%	–

SMILES	viability change, negative = cytotoxic	Potency
CC(=O)Nc1cc([As](=O)(O)O)ccc1O	1.55%	–
O=[N+]([O-])c1cccc2cccnc12	-2.58% [at 95 µM]	–
COC(=O)c1ccccc1S(=O)(=O)NC(=O)N(C)c1nc(C)nc(OC)n1	-1.96% [at 95 µM]	–
c1cc[c]([Hg][c]2ccccc2)cc1	0.533%	–
Nc1cnn(-c2ccccc2)c(=O)c1Cl	3.89%	–
O=[N+]([O-])c1ccc(CBr)cc1	2.74% [at 95 µM]	–
COC(=O)COc1ccc(Cl)cc1Cl	1.67%	–
O=C(CCCN1CCC(n2c(=O)[nH]c3ccccc32)CC1)c1ccc(F)cc1	-1.73% [at 32.5 µM]	–
O=C1OC(=O)C2C1C1(Cl)C(Cl)=C(Cl)C2(Cl)C1(Cl)Cl (stereo not given)	-5.75% [at 95 µM]	–
Cc1nnc2n1-c1sc(CCC(=O)N3CCOCC3)cc1C(c1ccccc1Cl)=NC2	–	inactive
COc1ncc(F)c2nc(S(=O)(=O)Nc3c(F)cccc3F)nn12	4.75%	–
CC(=O)[C@H]1CC[C@H]2[C@@H]3CC[C@H]4C[C@H](O)CC[C@]4(C)[C@H]3C(=O)C[C@]12C	5.83%	–
CSc1ccc(C(=O)C(C)(C)N2CCOCC2)cc1	-3.54%	–
C[N+](C)=CCl	-0.267%	–
O=C(O)C(Br)CBr (stereo not given)	-1.31% [at 95 µM]	–
O=c1oc2ccccc2c(O)c1C1CCCc2ccccc21 (stereo not given)	-2.82%	–
OC(c1ccccc1)(c1ccccc1)C1CCNCC1	7.18% [at 32.5 µM]	–
CCOP(=S)(Oc1cnc(C(C)(C)C)nc1)OC(C)C (stereo not given)	-3.38%	–
CC(CCc1ccccc1)NC(C)C(O)c1ccc(O)cc1 (stereo not given)	11.2%	–
CC1CCCCC1NC(=O)Nc1ccccc1 (stereo not given)	-0.346%	–
